# Data reported in PubChem BioAssay (NCI).
# This is part of a sample that, as a whole, favours compounds with a hit. Of some 83,000 tested, about 20% had one in any assay.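 How to read the values: 0–100, growth inhibition (40 = 60% inhibited); 0, no net growth; -100 to 0, cell death (-40 = 40% of starting cells died; -100 = all dead).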 Values without a mark were called inactive. Calls of active or inactive are those of the source. The calls were made as follows: active = growth percent below 10; inactive = the rest.
# Columns and labels:
# Experiment in all cases: NCI-60 one-dose screen, 48 h (100 = growth as untreated, 0 = no growth, -100 = all killed)
# Conditions in all cases: 10 µM unless noted
# SR leukemia = system: SR leukemia
# RPMI-8226 leukemia = system: RPMI-8226 leukemia
# OVCAR-8 ovarian = system: OVCAR-8 ovarian
# OVCAR-5 ovarian = system: OVCAR-5 ovarian
# OVCAR-4 ovarian = system: OVCAR-4 ovarian
# SK-OV-3 ovarian = system: SK-OV-3 ovarian
# IGROV1 ovarian = system: IGROV1 ovarian
# OVCAR-3 ovarian = system: OVCAR-3 ovarian
# HS 578T breast = system: HS 578T breast
# NCI/ADR-RES ovarian = system: NCI/ADR-RES ovarian
# T-47D breast = system: T-47D breast
# BT-549 breast = system: BT-549 breast
# MDA-MB-435 melanoma = system: MDA-MB-435 melanoma
# SW-620 colon = system: SW-620 colon
# MCF7 breast = system: MCF7 breast
# HCT-116 colon = system: HCT-116 colon
# HCC-2998 colon = system: HCC-2998 colon
# KM12 colon = system: KM12 colon
Compound,growth (SR leukemia) [%],growth (RPMI-8226 leukemia),growth (OVCAR-8 ovarian) [%],growth (OVCAR-5 ovarian) [%],growth (OVCAR-4 ovarian) [%],growth (SK-OV-3 ovarian),growth (IGROV1 ovarian),growth (OVCAR-3 ovarian) [%],growth (HS 578T breast),growth (NCI/ADR-RES ovarian) [%],growth (T-47D breast),growth (BT-549 breast) [%],growth (MDA-MB-435 melanoma),growth (SW-620 colon),growth (MCF7 breast),growth (HCT-116 colon) [%],growth (HCC-2998 colon),growth (KM12 colon) [%]
Cc1ccc(NC(=O)c2cc3ccccc3cc2O)c(C)c1,76.8,29.4%,109,96.9,74.4,99.4%,80.4%,66.4,98.9%,82.8,97.2%,75.9,72.5%,78.1%,92.7%,75.8,96.7%,83.1
Nc1c(C(=O)Nc2cccc3ncccc23)sc2nc3c(cc12)CN(Cc1ccccc1)CC3,33.9,58.4%,83,88.8,71.5,78.4%,72.6%,80.1,76.9%,87.9,41.3%,71.5,22.1%,83.7%,53.1%,74.2,93.5%,86.7
CN1C(=O)/C(=C/c2ccc(C(=O)Nc3ncc(Cc4cc(Cl)ccc4Cl)s3)cc2)SC1=S,63.9,57%,80.8,70.7,57,71.1%,56.9%,80.1,80.9%,70.2,59.8%,85.2,5.7% (active),62.8%,67.4%,60.9,83.1%,49.8
c1cc(OCCN2CCCCC2)ccc1CNc1ccc2nc(CCC3CCCCC3)[nH]c2c1,12.5,-22.5% (active),36.6,60.2,49.5,86.1%,42.3%,48.4,45.8%,63.8,-29.6% (active),73.6,-54.2% (active),2.97% (active),-3.08% (active),12.9,-13.5% (active),43
CS(=O)(=O)Nc1cc(-c2ccc3ncnc(Nc4ccc5c(cnn5Cc5ccccc5F)c4)c3c2)cnc1Cl,35.4,5.17% (active),69.7,37.9,63.4,29.9%,-15.8% (active),13.1,7.95% (active),92.2,-4.36% (active),14.6,43.6%,46.8%,13.9%,60.4,59.3%,71.5
O=S(O)c1cc(Cl)cc(Cl)c1OCc1ccccc1,92.6,93.1%,97.6,99,113,102%,109%,107,95.4%,103,102%,107,107%,107%,100%,96.2,102%,105
Cc1ccc2c(c1)sc1nc(-c3c[nH]c4ccccc34)c(Nc3ccccc3)n12,97.2,102%,104,105,95.8,-4.12% (active),104%,99.2,98.7%,104,96%,98.5,97%,94.7%,98.4%,104,106%,105
CCCCCCCCn1ccc2cc(NC(=O)CN3CCN(c4cc(C)nc(Cl)n4)CC3)ccc21,73.3,73.5%,94.9,95.2,75.2,105%,72.5%,108,94.2%,84.8,67.8%,75,84.1%,95.3%,75.4%,79.2,106%,91.9
